Our source for the outcome and AC50 values is PubChem BioAssay (EPA / NIEHS).

Results filed as inconclusive are left out. Active and inactive are the calls of the source. Rule for the calls, unless noted: active = hit-call score of the fitted dose curve at least 0.9, where 1 is the maximum; inactive = score below 0.9.

Experiment [1] has as its target Myc proto-oncogene protein (Homo sapiens) (UniProt P01106). As to the kind of experiment: ATG_Myc_CIS: Attagene CIS-FACTORIAL HepG2 Assay for human Myelocytomatosis (Myc) Proto-Oncogene Transcription Factor (AID 2282990). Particulars: HepG2, Attagene cis-reporter transcription factor activity; actives raise or lower the signal. Summed up: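 HepG2 cells transiently transfected with multiple cis-promoter-driven reporter transcription units, so endogenous TF activity is read. After 24 h compound exposure, reporter mRNA was quantified by RT-PCR, 6-FAM labelling, HpaI digestion and capillary electrophoresis; bidirectional fit versus DMSO.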

Experiment [2] is described as follows: ATG_NRF2_ARE_CIS: Attagene CIS-FACTORIAL HepG2 Assay for human Nuclear Factor Erythroid 2 Related Factor 2 (NFR2) response to Antioxidant Response Elements (ARE) (AID 2282992). Conditions: HepG2 Attagene ARE/NRF2 reporter, transcription factor activity; actives raise or lower the signal. In short, it runs like this: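 HepG2 cells transiently transfected with multiplexed cis-element reporter constructs, 24 h after chemical dosing; reporter mRNA quantified by RT-PCR, fluorescent primer extension, HpaI digestion and capillary electrophoresis. Bidirectional fit relative to DMSO.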

For experiment [3], the target named is human Peroxisome Proliferator-activated Receptor delta (PPARd), PPARD (gene 5467) (UniProt Q03181). Nature of the experiment: ATG_PPARd_TRANS: Attagene TRANS-FACTORIAL HepG2 Assay for human Peroxisome Proliferator-activated Receptor delta (PPARd) (AID 2283002; active = hit-call score of the fitted dose curve at least 0.9, where 1 is the maximum). In short, it runs like this: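 HepG2 cells transiently transfected with multiplexed GAL4-UAS reporter units and exogenous chimeric NR-Gal4 proteins; 24 h compound exposure. Reporter mRNA measured by RT-PCR, 6-FAM labelling, HpaI digestion and capillary electrophoresis; gain of signal versus DMSO.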

Experiment [4] addresses Peroxisome proliferator-activated receptor gamma (Homo sapiens) (UniProt P37231). As to the kind of experiment: ATG_PPARg_TRANS: Attagene TRANS-FACTORIAL HepG2 Assay for human Peroxisome Proliferator-activated Receptor-gamma (PPARg) (AID 2283007; active = hit-call score of the fitted dose curve at least 0.9, where 1 is the maximum). In short, it runs like this:
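Twenty-four hours after chemical dosing of transiently transfected HepG2 cells, isolated RNA was converted to cDNA, reporter sequences amplified and 6-FAM-labelled, then HpaI-digested and analysed by capillary electrophoresis. Signal increase against DMSO was fitted.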

Experiment [5] can be described thus: ATG_NF_kB_CIS: Attagene CIS-FACTORIAL HepG2 Assay for human Nuclear Factor Kappa B (NF-kB) (AID 2282991). Conditions: HepG2 Attagene cis-factorial NF-kB reporter mRNA; actives raise or lower the signal. Summed up:
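Fluorescence of labelled RT-PCR products separated by capillary electrophoresis gives reporter mRNA levels from transfected HepG2 cells exposed 24 h; values are fitted in both directions relative to DMSO.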

Experiment [6] in a line: ATG_Oct_MLP_CIS: Attagene CIS-FACTORIAL HepG2 Assay for human Octamer-Binding Transcription Factor (Oct) (AID 2282993). Particulars: HepG2 Attagene cis-factorial Oct reporter, mRNA; actives raise or lower the signal. Summed up: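 Readout is reporter transcript level from RT-PCR with fluorescent primer extension and capillary electrophoresis, fitted in both directions against DMSO. Transfected HepG2 reporter units report endogenous factor activity after 24 h dosing.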

The target of experiment [7] is Cellular tumor antigen p53 (Homo sapiens) (UniProt P04637). As to the kind of experiment: ATG_p53_CIS: Attagene CIS-FACTORIAL HepG2 Assay for human p53 Transcription Factor (AID 2282994). Conditions: HepG2 p53 cis-element reporter, Attagene mRNA; actives raise or lower the signal. Summed up: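 HepG2 cells transiently transfected with cis-regulated multiple reporter transcription units, dosed 24 h. Reporter mRNA measured by RT-PCR, 6-FAM primer extension, HpaI digestion and capillary electrophoresis; bidirectional fit relative to DMSO.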

Experiment [8] addresses human Peroxisome Proliferator-activated Receptor alpha (PPARa), PPARA (gene 5465) (UniProt Q07869). As to the kind of experiment: ATG_PPARa_TRANS: Attagene TRANS-FACTORIAL HepG2 Assay for human Peroxisome Proliferator-activated Receptor alpha (PPARa) (AID 2283001; active = hit-call score of the fitted dose curve at least 0.9, where 1 is the maximum). Summed up: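 HepG2 cells transiently transfected with multiplexed GAL4-UAS reporter units and chimeric NR-Gal4 constructs were dosed for 24 h. Reporter mRNA was measured by RT-PCR with fluorescent labelling and capillary electrophoresis; gain of signal fitted against DMSO.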

In experiment [9] the target is Nuclear receptor subfamily 1 group I member 2 (Homo sapiens) (UniProt O75469). As to the kind of experiment: ATG_PXR_TRANS: Attagene TRANS-FACTORIAL HepG2 Assay for human Pregnane X Receptor (PXR) (AID 2283008; active = hit-call score of the fitted dose curve at least 0.9, where 1 is the maximum). Summed up:
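HepG2 cells transiently transfected with GAL4-UAS reporter units and PXR-Gal4 chimera, exposed 24 h. Reporter mRNA quantified by RT-PCR, fluorescent labelling, HpaI digestion and capillary electrophoresis; gain of signal vs DMSO.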

The target of experiment [10] is human Retinoic Acid Receptor beta (RARb), RARB (gene 5915) (UniProt P10826). Nature of the experiment: ATG_RARb_TRANS: Attagene TRANS-FACTORIAL HepG2 Assay for human Retinoic Acid Receptor beta (AID 2283004; active = hit-call score of the fitted dose curve at least 0.9, where 1 is the maximum). Summed up: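 HepG2 cells transiently transfected with multiplexed GAL4-UAS reporter units expressing chimeric NR–Gal4 fusions; 24 h compound exposure. Reporter mRNA quantified by RT-PCR, 6-FAM labelling, HpaI digestion and capillary electrophoresis; gain-of-signal fitted against DMSO baseline.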

Experiment [11] can be described thus: BSK_3C_TissueFactor: BioMAP Diversity Plus: 3C Assay for Tissue Factor Biomarker Activity (AID 2282997). Particulars: BioMAP 3C HUVEC, tissue factor biomarker readout; actives raise or lower the signal. In short, it runs like this: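 Primary human umbilical vein endothelial cells in the 3C system were exposed to test chemical for 24 h, then Tissue Factor measured by ELISA. Activity was fitted bidirectionally against DMSO as negative control and baseline.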

Experiment [12] can be described thus: BSK_3C_uPAR: BioMAP Diversity Plus: 3C Assay for Urokinase-type plasminogen activator receptor (uPAR) Biomarker Activity (AID 2282998). Conditions: BioMAP 3C HUVEC, uPAR biomarker ELISA; actives raise or lower the signal. In short, it runs like this:
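Cell-surface uPAR on HUVEC (3C system) read by ELISA at 24 h post-treatment, with DMSO as baseline and fitting in both directions. Parallel cultures stained with SRB to flag overt cytotoxicity.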

The nature of experiment [13]: BSK_3C_VCAM1: BioMAP Diversity Plus: 3C Assay for Vascular cell adhesion molecule 1 (VCAM1) Biomarker Activity (AID 2282999). Conditions: BioMAP 3C HUVEC, VCAM1 ELISA, cytokine-stimulated; actives raise or lower the signal. In short, it runs like this: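 Human umbilical vein endothelial cells were dosed with compound for 24 h, after which cell-surface VCAM-1 was quantified by ELISA. Bidirectional curve fitting used DMSO as negative control and activity baseline.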

Experiment [14] can be described thus: BSK_4H_Eotaxin3: BioMAP Diversity Plus: 4H Assay for Eotaxin 3 Biomarker Activity (AID 2283000).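 Note: CCL26 protein level quantified by ELISA in parallel with SRB cytotoxicity check.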 Conditions: primary human endothelial cells (HUVEC); actives raise or lower the signal. Summed up: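 HUVEC, 24 h post-dose, ELISA for Eotaxin-3/CCL26. Gain or loss of signal fitted bidirectionally vs DMSO baseline.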
Read-out in experiment [15]: Intercellular Adhesion Molecule 1 (ICAM1), ICAM1 (gene 3383)
As to the kind of experiment: BSK_3C_ICAM1: BioMAP Diversity Plus: 3C Assay for Intercellular Adhesion Molecule 1 (ICAM1) Biomarker Activity (AID 2283003). Particulars: primary human endothelial cells (HUVEC); actives raise or lower the signal. Summed up:
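Primary human umbilical vein endothelial cells in the BioMAP 3C system were exposed to chemicals for 24 h, then ICAM-1 was quantified by ELISA. Activity was fitted bidirectionally against the DMSO negative control baseline.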

Experiment [16] is described as follows: BSK_3C_Proliferation: Cell Proliferation Assessment in the BioMAP Diversity Plus: 3C Assay (AID 2283006). Conditions: primary human endothelial cells (HUVEC). Summed up:
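Human umbilical vein endothelial cells were grown sub-confluent and exposed to chemical for 48 h, then fixed with 10% TCA and stained with 0.1% sulforhodamine B; absorbance at 560 nm gave relative cell number, fitted bidirectionally against DMSO baseline.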

The target in experiment [17] is human Retinoic Acid Receptor gamma (RARg), RARG (gene 5916) (UniProt P13631). Nature of the experiment: ATG_RARg_TRANS: Attagene TRANS-FACTORIAL HepG2 Assay for human Retinoic Acid Receptor gamma (RARg) (AID 2283009; active = hit-call score of the fitted dose curve at least 0.9, where 1 is the maximum). Summed up:
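HepG2 cells transiently transfected with multiplexed reporter units expressing chimeric RARg-GAL4 and GAL4-UAS-driven reporters; 24 h compound exposure. Reporter mRNA quantified by RT-PCR with fluorescent labelling and capillary electrophoresis; gain-of-signal fitted relative to DMSO baseline.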

Experiment [18] has as its target human RAR-related Orphan Receptor beta (RORb), RORB (gene 6096) (UniProt Q92753). As to the kind of experiment: ATG_RORb_TRANS: Attagene TRANS-FACTORIAL HepG2 Assay for human RAR-related Orphan Receptor beta (RORb) (AID 2283010; active = hit-call score of the fitted dose curve at least 0.9, where 1 is the maximum). Summed up:
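HepG2 cells were transiently transfected with multiplexed GAL4-UAS reporter units expressing chimeric nuclear receptor–GAL4 proteins, then dosed for 24 h. Reporter mRNA was quantified by RT-PCR with fluorescent labelling and capillary electrophoresis; gain of signal was fitted relative to DMSO.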

Experiment [19] deals with Retinoic acid receptor alpha (Homo sapiens) (UniProt P10276). As to the kind of experiment: ATG_RARa_TRANS: Attagene TRANS-FACTORIAL HepG2 Assay for human Retinoic Acid Receptor alpha (RARa) (AID 2283005; active = hit-call score of the fitted dose curve at least 0.9, where 1 is the maximum). In short, it runs like this: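 HepG2 cells transiently transfected with multiple reporter units expressing chimeric RARα-GAL4 fusion, with GAL4-UAS-driven reporters. After 24 h compound exposure, reporter mRNA induction quantified by RT-PCR and capillary electrophoresis with fluorescent labeling; gain-of-signal fitted relative to DMSO control.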
Sequence of Retinoic acid receptor alpha (Homo sapiens) (P10276 whole entry, looked up, the tested form may be a part): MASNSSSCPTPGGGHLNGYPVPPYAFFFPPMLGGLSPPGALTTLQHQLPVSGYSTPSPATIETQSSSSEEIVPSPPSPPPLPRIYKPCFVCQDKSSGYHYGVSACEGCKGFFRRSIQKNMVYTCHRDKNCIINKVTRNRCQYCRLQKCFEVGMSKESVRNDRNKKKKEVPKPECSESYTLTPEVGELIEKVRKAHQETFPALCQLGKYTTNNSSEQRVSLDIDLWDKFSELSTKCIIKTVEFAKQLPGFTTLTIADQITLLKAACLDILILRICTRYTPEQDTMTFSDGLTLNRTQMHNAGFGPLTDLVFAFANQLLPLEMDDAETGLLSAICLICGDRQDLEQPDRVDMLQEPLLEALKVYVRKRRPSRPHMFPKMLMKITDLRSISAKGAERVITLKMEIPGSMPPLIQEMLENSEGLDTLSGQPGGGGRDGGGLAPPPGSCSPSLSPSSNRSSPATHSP

Sequence of Cellular tumor antigen p53 (Homo sapiens) (P04637 whole entry, looked up): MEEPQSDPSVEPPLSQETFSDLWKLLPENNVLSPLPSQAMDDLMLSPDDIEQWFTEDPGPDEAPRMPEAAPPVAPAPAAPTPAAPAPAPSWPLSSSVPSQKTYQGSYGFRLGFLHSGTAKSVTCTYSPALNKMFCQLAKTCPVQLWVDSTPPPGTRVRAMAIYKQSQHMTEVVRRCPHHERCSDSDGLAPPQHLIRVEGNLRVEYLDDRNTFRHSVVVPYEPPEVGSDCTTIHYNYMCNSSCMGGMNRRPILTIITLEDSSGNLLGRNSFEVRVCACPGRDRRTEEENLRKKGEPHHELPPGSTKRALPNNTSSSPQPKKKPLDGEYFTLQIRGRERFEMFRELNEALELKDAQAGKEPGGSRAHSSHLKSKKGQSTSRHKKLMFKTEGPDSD
Sequence of human Peroxisome Proliferator-activated Receptor alpha (PPARa), PPARA (gene 5465) (Q07869 whole entry, looked up, the tested form may be a part): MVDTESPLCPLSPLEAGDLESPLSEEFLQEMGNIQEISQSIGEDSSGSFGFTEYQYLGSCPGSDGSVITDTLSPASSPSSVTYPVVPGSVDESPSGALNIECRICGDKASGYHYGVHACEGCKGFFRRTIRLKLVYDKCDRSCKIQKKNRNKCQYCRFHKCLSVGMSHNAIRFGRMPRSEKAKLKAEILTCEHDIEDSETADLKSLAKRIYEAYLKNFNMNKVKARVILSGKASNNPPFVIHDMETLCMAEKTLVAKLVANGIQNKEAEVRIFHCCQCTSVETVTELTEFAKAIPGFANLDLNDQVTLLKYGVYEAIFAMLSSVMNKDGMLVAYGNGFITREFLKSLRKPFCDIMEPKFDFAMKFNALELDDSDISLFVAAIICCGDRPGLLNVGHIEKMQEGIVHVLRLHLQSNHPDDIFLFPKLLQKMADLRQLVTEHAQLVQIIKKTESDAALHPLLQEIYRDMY
Sequence of human Peroxisome Proliferator-activated Receptor delta (PPARd), PPARD (gene 5467) (Q03181 whole entry, looked up, the tested form may be a part): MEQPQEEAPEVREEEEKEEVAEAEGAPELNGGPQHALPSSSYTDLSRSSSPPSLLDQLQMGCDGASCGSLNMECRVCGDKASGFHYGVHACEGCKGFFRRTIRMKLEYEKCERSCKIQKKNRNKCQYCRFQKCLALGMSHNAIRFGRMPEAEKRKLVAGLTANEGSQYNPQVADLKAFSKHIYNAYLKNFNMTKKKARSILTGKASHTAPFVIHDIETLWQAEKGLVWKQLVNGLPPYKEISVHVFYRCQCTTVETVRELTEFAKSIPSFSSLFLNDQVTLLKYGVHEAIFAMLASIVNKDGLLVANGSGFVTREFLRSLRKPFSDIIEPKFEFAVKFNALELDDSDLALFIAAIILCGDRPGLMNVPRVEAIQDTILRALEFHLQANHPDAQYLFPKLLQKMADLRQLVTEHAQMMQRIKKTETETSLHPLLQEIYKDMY
Sequence of Myc proto-oncogene protein (Homo sapiens) (P01106 whole entry, looked up): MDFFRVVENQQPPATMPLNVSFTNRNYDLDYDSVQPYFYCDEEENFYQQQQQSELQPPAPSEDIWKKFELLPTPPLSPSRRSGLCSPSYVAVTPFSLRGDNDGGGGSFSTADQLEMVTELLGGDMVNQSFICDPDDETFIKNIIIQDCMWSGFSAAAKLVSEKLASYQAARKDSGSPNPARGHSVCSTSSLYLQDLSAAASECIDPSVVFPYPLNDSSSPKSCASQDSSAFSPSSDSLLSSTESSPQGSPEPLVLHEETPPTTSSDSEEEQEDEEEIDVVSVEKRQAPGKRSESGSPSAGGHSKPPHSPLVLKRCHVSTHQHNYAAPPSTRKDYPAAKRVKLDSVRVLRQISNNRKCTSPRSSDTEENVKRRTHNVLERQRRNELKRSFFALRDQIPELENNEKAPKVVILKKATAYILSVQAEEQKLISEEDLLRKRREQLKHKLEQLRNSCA
Sequence of Nuclear receptor subfamily 1 group I member 2 (Homo sapiens) (O75469 whole entry, looked up, the tested form may be a part): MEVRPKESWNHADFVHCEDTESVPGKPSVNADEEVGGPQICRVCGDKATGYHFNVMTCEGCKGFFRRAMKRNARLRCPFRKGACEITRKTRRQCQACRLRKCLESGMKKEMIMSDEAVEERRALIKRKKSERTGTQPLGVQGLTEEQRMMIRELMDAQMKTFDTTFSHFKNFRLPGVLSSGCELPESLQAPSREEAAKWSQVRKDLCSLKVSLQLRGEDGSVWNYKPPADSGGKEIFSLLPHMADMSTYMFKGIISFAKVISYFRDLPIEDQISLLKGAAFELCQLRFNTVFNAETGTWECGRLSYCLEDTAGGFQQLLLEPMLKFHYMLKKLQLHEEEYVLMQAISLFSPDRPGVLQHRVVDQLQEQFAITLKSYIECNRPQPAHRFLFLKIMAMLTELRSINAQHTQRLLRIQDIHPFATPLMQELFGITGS
Sequence of Peroxisome proliferator-activated receptor gamma (Homo sapiens) (P37231 whole entry, looked up): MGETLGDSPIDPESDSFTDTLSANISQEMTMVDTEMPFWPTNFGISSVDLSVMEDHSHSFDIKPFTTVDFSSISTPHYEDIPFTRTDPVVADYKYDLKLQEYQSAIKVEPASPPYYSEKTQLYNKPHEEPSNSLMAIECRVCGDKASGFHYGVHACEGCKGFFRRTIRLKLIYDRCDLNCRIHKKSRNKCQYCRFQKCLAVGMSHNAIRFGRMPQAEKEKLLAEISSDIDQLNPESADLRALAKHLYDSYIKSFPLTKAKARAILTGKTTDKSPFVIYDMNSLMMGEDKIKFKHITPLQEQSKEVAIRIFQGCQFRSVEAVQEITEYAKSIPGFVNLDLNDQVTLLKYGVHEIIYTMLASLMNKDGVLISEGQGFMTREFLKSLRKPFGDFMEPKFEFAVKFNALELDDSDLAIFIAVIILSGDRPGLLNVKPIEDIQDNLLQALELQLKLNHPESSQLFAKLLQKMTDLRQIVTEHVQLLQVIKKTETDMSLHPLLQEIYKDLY
Sequence of human Retinoic Acid Receptor beta (RARb), RARB (gene 5915) (P10826 whole entry, looked up, the tested form may be a part): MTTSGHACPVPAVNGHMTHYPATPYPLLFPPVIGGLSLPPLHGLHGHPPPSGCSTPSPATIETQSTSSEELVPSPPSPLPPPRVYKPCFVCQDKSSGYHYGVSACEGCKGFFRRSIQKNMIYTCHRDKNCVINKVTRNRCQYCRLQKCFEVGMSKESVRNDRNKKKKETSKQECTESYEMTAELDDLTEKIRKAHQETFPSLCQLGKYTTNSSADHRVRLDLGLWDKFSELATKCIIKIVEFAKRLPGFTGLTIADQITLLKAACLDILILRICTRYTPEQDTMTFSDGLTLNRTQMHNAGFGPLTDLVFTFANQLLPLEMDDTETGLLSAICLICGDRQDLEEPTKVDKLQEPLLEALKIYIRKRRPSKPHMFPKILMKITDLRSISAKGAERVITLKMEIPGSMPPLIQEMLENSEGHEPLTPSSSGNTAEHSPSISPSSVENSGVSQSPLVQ
Sequence of human Retinoic Acid Receptor gamma (RARg), RARG (gene 5916) (P13631 whole entry, looked up, the tested form may be a part): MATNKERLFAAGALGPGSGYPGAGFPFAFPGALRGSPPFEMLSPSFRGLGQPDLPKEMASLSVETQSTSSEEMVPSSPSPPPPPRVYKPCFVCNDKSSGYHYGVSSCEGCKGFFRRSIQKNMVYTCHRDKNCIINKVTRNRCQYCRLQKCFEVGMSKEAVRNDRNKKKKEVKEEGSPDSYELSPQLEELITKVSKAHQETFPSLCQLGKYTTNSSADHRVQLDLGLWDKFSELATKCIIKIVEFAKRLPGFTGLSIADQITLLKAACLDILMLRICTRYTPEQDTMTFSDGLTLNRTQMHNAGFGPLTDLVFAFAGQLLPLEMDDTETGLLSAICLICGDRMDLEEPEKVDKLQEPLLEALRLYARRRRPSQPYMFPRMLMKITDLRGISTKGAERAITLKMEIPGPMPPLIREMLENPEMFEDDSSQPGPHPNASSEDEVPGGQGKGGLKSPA
Sequence of human RAR-related Orphan Receptor beta (RORb), RORB (gene 6096) (Q92753 whole entry, looked up, the tested form may be a part): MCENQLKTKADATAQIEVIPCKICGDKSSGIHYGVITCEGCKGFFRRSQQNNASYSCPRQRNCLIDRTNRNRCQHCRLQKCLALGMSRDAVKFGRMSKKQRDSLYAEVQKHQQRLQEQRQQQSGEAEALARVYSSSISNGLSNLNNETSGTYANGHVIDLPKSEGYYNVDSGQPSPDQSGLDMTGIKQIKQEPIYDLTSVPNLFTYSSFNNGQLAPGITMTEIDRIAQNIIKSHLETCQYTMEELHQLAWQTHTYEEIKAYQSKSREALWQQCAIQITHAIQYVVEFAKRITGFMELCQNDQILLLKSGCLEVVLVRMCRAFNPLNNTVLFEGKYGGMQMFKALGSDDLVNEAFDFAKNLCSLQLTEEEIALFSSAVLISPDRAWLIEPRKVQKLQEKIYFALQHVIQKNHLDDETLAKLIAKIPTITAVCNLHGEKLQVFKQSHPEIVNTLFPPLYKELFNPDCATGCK

As for `C=C1C[C@]23C[C@@]1(O)CC[C@H]2[C@@]12C=C[C@H](O)[C@@](C)(C(=O)O1)[C@H]2[C@@H]3C(=O)O`, the molecule was classed as inactive in experiment [1], in [2], in experiment [3] and in [4].

Consider `Cc1[nH]c(=O)c(C#N)cc1-c1ccncc1`, for which the call in [1], in [5], in experiment [2], in [6], in experiment [7] and in experiment [8] was inactive. In addition, the result in [3], in [4] and in experiment [9] was inactive.

For `C=CC(=C)CCCC(C)(C)OC(C)=O`, the call in [1], in experiment [5], in experiment [2], in experiment [6], in experiment [8] and in experiment [10] was inactive. For the same molecule, the molecule was classed as inactive in experiment [4] and in experiment [9].

Consider `O=c1c(O)c(-c2ccc(O)cc2)oc2cc(O)cc(O)c12`, for which the outcome in experiment [1], in experiment [5], in experiment [6], in experiment [7], in experiment [8] and in [3] was inactive. Besides, the call in [9] was inactive. Further, the AC50 was 8.93 µM (active) in [2] and 9.39 µM (active) in experiment [4].

Consider `O=C(Nc1ccc2c(O)c(N=Nc3ccc(N=Nc4ccc(S(=O)(=O)O)cc4)cc3)c(S(=O)(=O)O)cc2c1)c1ccccc1`, for which the molecule was classed as inactive in [1], in experiment [2], in experiment [6], in experiment [7], in experiment [11] and in experiment [12]. Besides, the outcome in experiment [13], in [14], in experiment [15], in experiment [16], in experiment [4] and in [9] was inactive.

Take `CC(C)CCCCCCc1ccc(OCCOCCO)cc1`: the result in experiment [1], in experiment [5], in [2], in experiment [6], in [7] and in experiment [10] was inactive. The outcome in experiment [9] and in experiment [17] was inactive.

On to `CCO/C=C1\N=C(c2ccccc2)OC1=O`, for which the result in experiment [1], in experiment [5], in experiment [2], in experiment [6], in experiment [7] and in experiment [8] was inactive. Besides, the molecule was called inactive in experiment [3], in experiment [4] and in [9].

`O=C(O)CCCCCCCCCCCC(=O)O`: the outcome in experiment [1], in experiment [2], in experiment [6], in [7], in [8] and in experiment [4] was inactive. Further, the outcome in experiment [9] and in experiment [18] was inactive.

As for `CC(=O)OCCCc1ccccc1`, the outcome in experiment [1], in [5], in [2], in experiment [6], in [7] and in experiment [19] was inactive. Moreover, the outcome in experiment [9] and in experiment [17] was inactive.
